Consider 40 molecules from PubChem BioAssay (Tox21).

Molecules are shown by their SMILES. Records with an inconclusive call do not appear. Where a call stands in place of a potency, no number is given. Calls of active or inactive are those of the source. Calls follow the shape of the full dose curve.

Sequence of Beta-2 adrenergic receptor (Homo sapiens) (P07550 whole entry, looked up): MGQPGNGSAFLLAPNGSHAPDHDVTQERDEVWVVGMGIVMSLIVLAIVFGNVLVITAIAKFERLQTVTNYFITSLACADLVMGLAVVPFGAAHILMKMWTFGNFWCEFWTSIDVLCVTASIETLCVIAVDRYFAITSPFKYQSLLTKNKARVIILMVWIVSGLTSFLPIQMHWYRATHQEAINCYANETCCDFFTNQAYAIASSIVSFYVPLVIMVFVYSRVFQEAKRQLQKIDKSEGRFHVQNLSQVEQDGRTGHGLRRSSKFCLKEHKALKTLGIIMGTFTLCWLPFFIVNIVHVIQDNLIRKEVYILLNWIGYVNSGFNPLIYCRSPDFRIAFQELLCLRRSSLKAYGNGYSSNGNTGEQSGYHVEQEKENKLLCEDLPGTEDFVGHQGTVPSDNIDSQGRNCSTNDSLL

The target in the test is Beta-2 adrenergic receptor (Homo sapiens) (UniProt P07550). Kind of test: Adrenergic beta2 receptor (ADRB2) small molecule antagonists, cell-based qHTS assay (AID 1963592). Also: nearly all actives have a fitted effect of over 50% in size. The settings on record: CHO-ADRB2 cells, isoproterenol-stimulated cAMP HTRF ratio, 0.5 h; series mostly up to 92.4 µM. An excerpt:
U.S. Tox21 Program National Center for Advancing Translational Sciences [NCATS] Division of Preclinical Innovation [DPI] U.S. Environmental Protection Agency [EPA] National Institutes of Environmental Health Sciences [NIEHS] National Toxicology Program [NTP] U.S. Food and Drug Administration [FDA] Tox21 Assay Overview: Beta adrenergic receptors (Beta-ARs) belong to the G-protein coupled receptor (GPCR) superfamily, includes three subtypes - beta1, beta2, and beta3. Beta1-AR is the predominant receptor subtype expressed in the heart, and beta2-AR is expressed in the kidney, lung, blood vessel and in the heart, and beta3 is found in the adipocytes. Beta1 and 2 ARs couple to Gs protein and elevate cyclic adenosine mono phosphate (cAMP), which activates protein kinase A and leads to the downstream signaling responsible for the physiological actions. Beta-AR agonists or antagonists are the most prescribed therapeutic agents for heart failure and asthma, and these were one of the first target receptors for the rational drug design. Tox21 10K compound library was screened using the cAMP-Gs dynamic assay (Cisbio Bioassays, Shelton, CT) to identify agonists/antagonists of the Gs-coupled human adrenergic, beta2 receptor (ADRB2) in the CHO-ADRB2 cell line (Codex BioSolutions, Inc. Gaithersburg, MD), which stably over-expresses ADRB2. The principle of cAMP-Gs dynamic assay is based on HTRF technology, which facilitates the fluorescence resonance energy transfer (FRET) between donor Europium cryptate and acceptor d2-labeled cAMP. The cAMP generated within cells competes with the red acceptor, d2-labled cAMP, for binding to the monoclonal anti-cAMP-cryptate (Europium donor). An increase in intracellular cAMP leads to the disruption of FRET signal, and the signal is inversely proportional to the cAMP concentration. Propranolol HCl (Sigma-Aldrich, St. Louis, MO) was used as a positive control in the screening.
Tox21 Assay Protocol Summary: CHO-ADRB2 cells were dispensed at 1,000/well in 4uL assay medium into white/solid 1536-well plates (Greiner Bio-One North America Inc., Monroe, NC) using a Multidrop Combi dispenser (ThermoFisher Scientific, Waltham, MA). The assay plates were incubated at 37C and 5% CO2 for an overnight (18-20hr). Then positive control and test compounds dissolved in DMSO were transferred to the assay plates at 23nL using a Pintool station (Wako, San Diego, CA). Following the compound and positive control transfer, 1uL agonist-stimulation mix containing 1nM Isoproterenol HCl, 100uM IBMX and 25uM Ro-20-1724 was added to each well of the assay plates using BioRAPTR Flying Reagent Dispenser (FRD, Beckman Coulter, Brea, CA). The assay plates were incubated at room temperature for 0.5hr. Then 2.5ul each d2-labled cAMP and anti-cAMP-cryptate solutions were added separately to each well of the assay plates using an FRD and the assay plates were incubated at room temperature for 1hr. The fluorescence signal was measured at two different wavelengths (665nm and 615nm) using an Envision plate reader (Perkin Elmer, Shelton, CT). Data were expressed as the ratio of 665 nm/615 nm.
For orientation: Quantitative high-throughput screening tests each substance at several concentrations.
For `CNC(=O)Oc1cc(C)c(SC)c(C)c1`, the Potency result was “inactive”.
Take `COc1cccc2c1cc([N+](=O)[O-])c1c(C(=O)O)cc3c(c12)OCO3`: the Potency result is “inactive”.
Next, `CC(Oc1ccc(Oc2ncc(C(F)(F)F)cc2Cl)cc1)C(=O)O` (stereo not given): “inactive”.
Next, `CC(C)(c1cc(Cl)c(O)c(Cl)c1)c1cc(Cl)c(O)c(Cl)c1`: “inactive”.
Consider `Cn1sc(Cl)cc1=O`, for which the Potency entry was “inactive”.
Take `CC(C)=CC1C(C(=O)OCc2coc(Cc3ccccc3)c2)C1(C)C` (stereo not given): the Potency result is “inactive”.
In the case of `Nc1cc2c3c(c1)C(c1ccccc1)=N[C@@H](NC(=O)c1cccnc1)C(=O)N3CC2`, the Potency result is “inactive”.
As to `[Cl-].[Cl-].[Cl-].[Yb+3]`, the Potency result is “inactive”.
Take `CCC(C)Br` (stereo not given): the Potency result was “inactive”.
Next, `CSc1ccc(C(=O)C(C)(C)N2CCOCC2)cc1`: “inactive”; `CC1(C)[C@H](/C=C2\CCSC2=O)[C@@H]1C(=O)OCc1coc(Cc2ccccc2)c1`: “inactive”.
Next, `c1ccc2c(c1)[nH]c1cnccc12`: “inactive”.
`CC(CC(C(N)=O)(c1ccccc1)c1ccccc1)N(C)C` (stereo not given): the Potency result was “inactive”.
The value for `Cc1c(F)c(F)c(COC(=O)C2C(/C=C(\Cl)C(F)(F)F)C2(C)C)c(F)c1F` (stereo not given) was “inactive”; that for `CCC(=O)C(CCN(C)C)(c1ccccc1)c1ccccc1` was “inactive”; that for `Cc1ccc2ccccc2c1C` was “inactive”.
In the case of `O=S(=O)(Cl)c1ccccc1`, the Potency result is “inactive”.
Take `ClCCCCl`: the Potency entry was “inactive”.
As for `CC(=O)NC1CCSC1=O` (stereo not given), the Potency result is “inactive”.
Next, `CCOP(=S)(OCC)SCS(=O)(=O)C(C)(C)C`: “inactive”.
Take `CN[C@@H](C)[C@H](O)c1ccccc1`: the Potency result was “inactive”.
Next, `CCCN(CCCl)c1c([N+](=O)[O-])cc(C(F)(F)F)cc1[N+](=O)[O-]`: “inactive”; `O=S(=O)(O)F`: “inactive”; `O=S1(=O)OCC2C(CO1)C1(Cl)C(Cl)=C(Cl)C2(Cl)C1(Cl)Cl` (stereo not given): “inactive”.
The value for `ClC(Cl)C(Cl)Cl` was “inactive”; that for `CC(C)[C@H](C(=O)O[C@H](C#N)c1cccc(Oc2ccccc2)c1)c1ccc(Cl)cc1` was “inactive”; that for `CNC(C)Cc1ccccc1OC` (stereo not given) was “inactive”.
With `ClC(Cl)Br`, the Potency result is “inactive”.
The value for `COP(=O)(OC)O/C(=C/Cl)c1cc(Cl)c(Cl)cc1Cl` was “inactive”.
`COC(N)=O`: the Potency result is “inactive”.
With `Clc1ccc(-c2ccccc2)cc1`, the Potency entry was “inactive”.
The value for `CCCN(CCC)C(=O)Cc1c(-c2ccc(Cl)cc2)nc2ccc(Cl)cn12` was “inactive”; that for `ClC1=C(Cl)C2(Cl)C(CBr)CC1(Cl)C2(Cl)Cl` (stereo not given) was “inactive”; that for `CCOC(=O)NC(C)(C)Cc1ccc(Cl)cc1` was “inactive”.
Regarding `O=C(NC(=O)c1c(F)cccc1F)Nc1ccc(Oc2ccc(C(F)(F)F)cc2Cl)cc1F`, the Potency result is “inactive”.
The value for `O=c1ssc(Cl)c1Cl` was “inactive”; that for `COc1cccc2c1C(=O)c1c(O)c3c(c(O)c1C2=O)C[C@@](O)(C(=O)CO)CC3OC1CC(N2CCOC(OC)C2)C(O)C(C)O1` (stereo not given in full) was “inactive”.
Next, `CCCCOC(=O)c1ccccc1N`: “inactive”; `Nc1ccc([N+](=O)[O-])cc1[N+](=O)[O-]`: “inactive”.
For the molecule `C[C@]12Cc3cn[nH]c3C[C@@H]1CC[C@@H]1[C@@H]2CC[C@@]2(C)[C@H]1CC[C@]2(C)O`, the Potency result was “inactive”.
